Measurements taken from PubChem BioAssay AID1974 (The Scripps Research Institute Molecular Screening Center, 2009).
The campaign covered roughly 300,000 compounds. About 3,200 (1.1%) were called active. For the sample, actives were picked, then their nearest neighbours and some compounds at random. Unmarked numbers belong to inactive results.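 Rule for the calls: active = inhibition above the campaign mean inhibition plus 3 SD (cut at about 35% in these data); inactive = the rest.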

Target: Glutathione S-transferase omega-1 (Homo sapiens) (UniProt P78417)
Experiment: human GSTO1 enzyme inhibition – biochemical, fluorescence polarization, counter-screen for RBBP9 inhibitor project, primary screen (AID 1974);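 note: 0% = GSTO1-1 with DMSO and 100% = wells lacking GSTO1-1 enzyme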
Settings: recombinant GSTO1, activity-based probe fluorescence polarization; at 5.96 µM; hits give high values

Sequence of Glutathione S-transferase omega-1 (Homo sapiens) (P78417 whole entry, looked up): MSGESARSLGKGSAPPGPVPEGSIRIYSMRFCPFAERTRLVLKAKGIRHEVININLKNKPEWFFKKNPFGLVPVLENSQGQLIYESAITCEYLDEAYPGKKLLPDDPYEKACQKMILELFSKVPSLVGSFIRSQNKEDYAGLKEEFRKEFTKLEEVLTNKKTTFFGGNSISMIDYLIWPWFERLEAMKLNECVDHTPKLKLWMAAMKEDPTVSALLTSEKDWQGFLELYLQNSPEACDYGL

| SMILES | inhibition |
| --- | --- |
| O=S(=O)(Nc1ccc(O)c2ccccc12)c1ccc(OC(F)(F)F)cc1 | 67.3% (active) |
| CN1C(=O)CC(c2ccccc2)C1=O (stereo not given) | 7.68% |
| COc1cc(C(=O)NC2CCN(Cc3ccccc3)CC2)cc(Cl)c1OC(C)C | -0.77% |
| O=C(c1cccnc1)N(c1cc2sc(=O)oc2c2ccccc12)S(=O)(=O)c1ccccc1 | 66.5% (active) |
| Oc1ccc2ccccc2c1N=Nc1nccs1 | 52% (active) |
| CC(=O)CC(CC(=O)NC1CCCCC1)c1ccccc1 (stereo not given) | 5.92% |
| CCC(C)(C)NC(=O)C1c2ccccc2Oc2ccccc21 | 3.61% |
| COC(=O)c1cccc(NC(=O)CN2CCC(NC(=O)c3cc(OC)c(OC)c(OC)c3)CC2)c1 | 48.5% (active) |
| CCOC(=O)N1CCC(NC(=O)COc2cc(=O)n(C)c3ccccc23)CC1 | -3.88% |
| Cc1ccsc1/C=N/Nc1ccc(Cl)nn1 | -1.2% |
| CC(NC(=O)COC(=O)c1cc(=O)[nH]c2ccccc12)c1ccccc1 (stereo not given) | -7.45% |
| COc1ccc(C=Nc2cccc3ncccc23)cc1 | 6.91% |
| C#CCOCCOCCOCCNc1nc(N2CCN(C(=O)CCCCCCCCCCNC(=O)[C@H]([C@@H](C)CC)n3cc(CCCCN=C(N)N)nn3)CC2)nc(N2CCN(C(=O)CCCCCCCCCCNC(=O)[C@H](CO)n3cc(CCCSC)nn3)CC2)n1 | 0.8% |
| COC(=O)CCCC1=CC2=C(c3ccccc3)C(=O)C(C)(OC(=O)C3CCCC3)C(=O)C2=CN1c1ccc(OC)cc1 (stereo not given) | 40% (active) |
| Oc1ccc(N=Nc2nccs2)c(O)c1 | 36.6% (active) |
| Cc1ccc(NS(=O)(=O)c2ccc(C(=O)NCCCN3CCOCC3)cc2)cc1 | 10.7% |
| CCCc1nc2ccccc2c(=O)n1NC(=O)c1c(O)c2ccccc2[nH]c1=O | 5.47% |
| CC(=O)c1c(C)[nH]c(C(=O)N2CCN(S(=O)(=O)c3ccc(F)c(F)c3)CC2)c1C | 16.8% |
| CN1CCN(c2ccc(NC(=O)c3ccccc3)cc2)CC1 | 2.04% |
| Cc1c(C)n2c(SCC(=O)N3CCCC3)nnc2[nH]c1=O | 4.38% |

| SMILES | inhibition |
| --- | --- |
| CCN(CC(=O)Nc1c(F)cccc1F)C(=O)C1CCC1 | 0.37% |
| Cc1ccc(S(=O)(=O)C(C#N)c2nc3ccccc3nc2N2CCCC2)cc1C (stereo not given) | 51.4% (active) |
| O=C(CCN1C(=O)c2ccccc2C1=O)NCCN1CCOCC1 | 6.46% |
| CC(C)(C)c1ccc(NC(=O)NCc2ccco2)cc1 | 3.61% |
| Clc1ccc(N/N=C/c2cccs2)nn1 | 6.83% |
| CC(C)(C)c1cc(C(=O)N/N=C/c2ccc([N+](=O)[O-])s2)n[nH]1 | 37% (active) |
| CC(=O)c1c(C)[nH]c(C(=O)CN2C(=O)NC(C)(C)C2=O)c1C | -0.38% |
| COc1ccc(C(=O)OCC(=O)c2ccc(Cl)s2)c(OC)c1OC | 2.69% |
| NNC(=O)c1oc2nc(-c3ccccc3)cc(-c3ccco3)c2c1N | 38.1% (active) |
| Cc1[nH][nH]c(=O)c1C(c1ccc2c(c1)OCO2)c1c(C)[nH][nH]c1=O | 17.4% |
| CCOC(=O)COc1cc(O)c2c(=O)cc(-c3ccccc3)oc2c1 | 4.45% |
| CSc1nc2ccccc2c(=O)n1Cc1ccc(F)cc1 | -7.17% |
| CCOc1ccc(S(=O)(=O)N2CCN(C(=S)NCC3CCCO3)CC2)cc1 (stereo not given) | 2.59% |
| CCCNC(=O)c1onc(CSc2ccc(F)cc2)c1C(=O)NC(C)C | -6.69% |
| CCc1nnc(NC(=O)CSc2nc3c(c(=O)n2-c2ccccc2OC)SCC3)s1 | 35.6% (active) |
| Cc1csc2nc(O)c(C(=O)NCCN3CCOCC3)c(=O)n12 | -2.86% |
| CC(=O)C12CC(C)=C(C)CC1CC1C3CCC4=CC(=O)CCC4(C)C3CCC12C (stereo not given) | 0% |
| O=C(CSc1nc(=O)n2ccccc2n1)Nc1ccc2c(c1)OCCO2 | 3.74% |
| NC(=O)C1=C[C@@H](c2ccc3c(c2)OCO3)C[C@@H](OCCCCO)O1 | 14.6% |
| Cc1nn(-c2ccccc2)c2c1C(c1ccc(F)cc1)C(C#N)=C(N)O2 (stereo not given) | 25.3% |

| SMILES | inhibition |
| --- | --- |
| Cc1cccc(C)c1NC(=O)CSc1ccc([N+](=O)[O-])cn1 | 5.11% |
| O=C(Oc1ccc(-c2nnco2)cc1)c1ccc(F)c(S(=O)(=O)N2CCOCC2)c1 | 3.94% |
| O=[N+]([O-])c1ccc(N/N=C/c2ccccc2)cc1 | 2.07% |
| CCCCN(C(=O)CCNC(=O)NC12CC3CC(CC(C3)C1)C2)c1c(N)n(CCCC)c(=O)[nH]c1=O | -0.02% |
| CCC(C)Cn1c(O)cc2nn(-c3nc4ccccc4s3)c(=O)c-2c1C (stereo not given) | 36% (active) |
| O=C(CSC(=S)N1CCOCC1)c1cc(Br)cc(Br)c1O | -51.7% |
| Clc1ccc(C2=CSC3=Nc4cccc5cccc(c45)N23)cc1 | 58.2% (active) |
| CCN(CC(=O)Nc1ccccc1C(F)(F)F)C(=O)CSCc1c(C)noc1C | -6.06% |
| Nc1ccc2nc3c(=O)[nH]c(=S)[nH]c3nc2c1 | 53.3% (active) |
| CN(C)[C@@H]1C(=O)C(C(N)=O)=C(O)[C@@]2(O)C(=O)C3=C(O)c4c(O)ccc(Cl)c4[C@@H](O)[C@H]3C[C@@H]12 | 69.1% (active) |
| Cc1ccc(C(=O)N/N=C/c2cccc3ccccc23)cn1 | 0.98% |
| Cc1ccc(NC(=O)C(C)OC(=O)Cc2c[nH]c3ccccc23)cc1S(=O)(=O)N1CCOCC1 (stereo not given) | 11.7% |
| O=C(Nc1cccc(F)c1)c1cc(-c2ccco2)nc2ccccc12 | -14.9% |
| Cn1c(-c2ccc(C(F)(F)F)cc2)cc2onc(-c3ccccc3)c2c1=O | 4.73% |
| CNC(=S)NNC(=O)c1oc2nc(-c3ccccc3)cc(-c3ccco3)c2c1N | 3.57% |
| COc1ccc(COC(=O)NC(C(=O)O)c2ccccc2)cc1 (stereo not given) | 8.98% |
| CCC(Oc1ccccc1C)C(=O)Nc1ccc(S(=O)(=O)Nc2cc(C)on2)cc1 (stereo not given) | -0.82% |
| Cc1cc(OCC(=O)N(C)c2c(N)n(Cc3ccccc3)c(=O)[nH]c2=O)c(C(C)C)cc1Cl | 0.25% |
| CCOCCn1[nH]c2ccccc2c1=O | 1.49% |
| Cc1cc(C(=O)N/N=C/c2ccc(O)c([N+](=O)[O-])c2)c(C)n1-c1ccc(F)cc1 | 23.2% |
